Shown are actives, neighbours in structure and some others; about 0.5% of the full set was active somewhere.
RGS12 GoLoco inh: inhibitors of human Gai1-RGS12 GoLoco interaction (red fluorophore); Gai1:RGS12 GoLoco peptide FP, rhodamine, 10 min; AID 880; 0.44% of 230,000 active; Potency, µM (series often up to 61.6 µM), most hits filed as inhibitors; P63096; active means well fitted inhibition curve with a large enough effect, not every such curve was filed as active; inactive means no such curve, though single readings can be large or run the other way; further: nearly all actives have a fitted effect of over 30% in size
MLL CXXC-DNA inh: inhibitors of human MLL CXXC domain-DNA interaction; Q03164; MLL-CXXC / FITC-HOXA9 DNA fluorescence polarization; Potency, µM (doses to about 115 µM), usual class: inhibitors; 0.037% of 290,000 active; AID 2662; active means well fitted inhibition curve with a large enough effect in the polarisation, with a control signal flat, not every such curve was filed as active; inconclusive means small, poorly fitted or top-dose-only effect, or effect the other way, or a change in a side signal; inactive means no such curve, though single readings can be large or run the other way; the % refers to the polarisation
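Purified MLL-CXXC (added from a 7 uM solution) was preincubated 5 min at ambient with pinned compounds in 50 mM Tris-HCl pH 7.5, 50 mM NaCl, 1 mM DTT, 0.05% BSA. Fluorescein-labeled HOX-A9 DNA (50 nM solution) followed, 30 min, then polarization read.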
TexasRed fluor: counter-screen for TRb-SRC2 inhibitors: fluorescence interference. Potency, µM (top dose mostly 106 µM). TRb/SRC2 Texas Red total fluorescence interference. 0.29% of 280,000 active. AID 1479; active means well fitted curve in either direction with a large enough effect; inconclusive means small, poorly fitted or top-dose-only effect
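Human TRb ligand-binding domain at 0.6 uM with 20 nM Texas Red SRC2 peptide in Tris buffer containing 1 uM T3 and 5% DMSO, incubated with compound 5 h at ambient temperature. Total fluorescence (555/632 nm) calculated as parallel + 2 × perpendicular.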
TRb SRC2 PPI: disrupts binding of human TR beta to SRC2. P10828. TRbeta-SRC2 peptide binding, fluorescence polarization; receptor liganded with 1 µM T3. Potency, µM (series often up to 106 µM), actives largely listed as inhibitors. 0.065% of 280,000 active; further: nearly all actives have a fitted effect of over 50% in size
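Decrease in fluorescence polarization of 20 nM Texas Red SRC2 coactivator peptide flagged inhibition of its binding to 0.6 uM TRb LBD; 1 uM T3 included, incubation 5 hr, ex 555/em 632 nm.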
Menin-MLL FL inh: displaces fluorescein MLL peptide from human menin; Fluorescence polarization, fluorescein-MLL peptide displacement from menin; FP activity change, % at 61.4 µM; 290,000 tested, under 10 active; AID 1766; active means well fitted curve in the direction sought with a large enough effect in the polarisation, not every such curve was filed as active; inconclusive means small, poorly fitted or top-dose-only effect, or effect the other way, or a change in a side signal; inactive means no such curve, though single readings can be large or run the other way; the % refers to the polarisation
Menin-MLL TR inh: displaces Texas Red mutant MLL peptide from human menin | Potency, µM (series often up to 61.6 µM), most hits filed as inhibitors | 0.23% of 270,000 active | Menin + Texas Red MLL mutant peptide, fluorescence polarization | O00255; active means well fitted inhibition curve with a large enough effect in the polarisation, with a control signal flat, not every such curve was filed as active; inconclusive means small, poorly fitted or top-dose-only effect, or effect the other way, or a change in a side signal; inactive means no such curve, though single readings can be large or run the other way; the % refers to the polarisation
MLL CXXC FP-Fl: inhibitors of human MLL CXXC domain-DNA interaction | shares compounds with MLL CXXC-DNA inh | MLL CXXC-DNA binding, fluorescein FP | Potency, µM (highest dose often 345 µM), most hits filed as inhibitors | 70% of 200 active | AID 624160; further: nearly all actives have a fitted effect of over 80% in size
MLL CXXC FP-TR: inhibitors of human MLL CXXC domain-DNA interaction, Texas Red format; shares compounds with MLL CXXC-DNA inh; MLL CXXC-DNA binding, Texas Red fluorescence polarization; Potency, µM (series often up to 345 µM), actives largely listed as inhibitors; 40% of 200 active; AID 624161; further: nearly all actives have a fitted effect of over 75% in size
MLL CXXC HTRF: MLL CXXC-DNA interaction inhibition, HTRF readout; shares compounds with MLL CXXC-DNA inh; MLL CXXC-DNA binding, HTRF, biochemical; Potency, µM (titrated, usually from 172 µM), usual class: inhibitors; 30% of 210 active; further: nearly all actives have a fitted effect of over 80% in size
Hits are given with their value; ! = a repeat was not active; [ ] = dose if it differs, or a comment. Unless noted, the call rests on the fitted dose curve; in most records, active means well fitted curve in the direction sought with a large enough effect; inconclusive means small, poorly fitted or top-dose-only effect, or another doubt; inactive means no such curve, though single readings can be large; an effect the other way counts as inactive or inconclusive.

COc1cccc2c1C(=O)c1c(O)c3c(c(O)c1C2=O)C[C@@](O)(C(=O)CO)C[C@@H]3O[C@H]1C[C@H](N)[C@H](OC2CCCCO2)[C@H](C)O1 (some centres not stated) was read as MLL CXXC-DNA inh 63µM, Menin-MLL FL inh inconclusive, Menin-MLL TR inh inconclusive, MLL CXXC FP-Fl 36µM, MLL CXXC FP-TR 45µM and MLL CXXC HTRF inactive.
Cc1cc(/C=C2\C(=O)NC(=O)N(c3ccc(Br)cc3)C2=O)c(C)n1-c1cc(C(=O)O)cc(C(=O)O)c1 was read as MLL CXXC-DNA inh 7.9µM, Menin-MLL FL inh inactive, Menin-MLL TR inh inactive, MLL CXXC FP-Fl 18µM, MLL CXXC FP-TR 40µM and MLL CXXC HTRF 39µM.
N[C@@H](Cc1ccc(O)cc1)C(=O)O was read as RGS12 GoLoco inh inactive, MLL CXXC-DNA inh inactive, TexasRed fluor inactive, TRb SRC2 PPI inactive, Menin-MLL FL inh inactive and Menin-MLL TR inh inactive.
For O=C(O)c1ccccc1-c1c2cc(Br)c(=O)cc-2oc2[c]([Hg])c(O)c(Br)cc12 the results were RGS12 GoLoco inh 1.1µM, MLL CXXC-DNA inh inconclusive, TexasRed fluor 45µM[fluorescent], TRb SRC2 PPI 20µM!, Menin-MLL FL inh inconclusive, Menin-MLL TR inh inconclusive, MLL CXXC FP-Fl 0.76µM, MLL CXXC FP-TR inactive and MLL CXXC HTRF 23µM.
`CC(c1ccc(O)cc1)(c1ccc(O)cc1)c1ccc(O)cc1` gave TexasRed fluor inactive and TRb SRC2 PPI inactive.
COC(=O)Cn1cc(/C=C2\C(=O)NC(=O)N(c3ccc(OC)cc3)C2=O)c2ccccc21 was read as MLL CXXC-DNA inh inconclusive, Menin-MLL FL inh inconclusive and Menin-MLL TR inh inactive.
`Cc1cc(/C=C2\C(=O)NC(=O)N(c3cccc(F)c3)C2=O)c(C)n1-c1cc(C(=O)O)cc(C(=O)O)c1` gave RGS12 GoLoco inh inactive, MLL CXXC-DNA inh 16µM, TexasRed fluor inactive, TRb SRC2 PPI inactive, Menin-MLL FL inh inactive, Menin-MLL TR inh inactive, MLL CXXC FP-Fl 89µM, MLL CXXC FP-TR inconclusive and MLL CXXC HTRF 122µM.
Screening CCOP(=S)(OCC)SCn1nnc2ccccc2c1=O returned TexasRed fluor inactive and TRb SRC2 PPI inactive.
NC(Cc1cc(O)c(O)cc1O)C(=O)O (configuration not stated) was read as RGS12 GoLoco inh 14µM, MLL CXXC-DNA inh inconclusive, TexasRed fluor 11µM[quencher], TRb SRC2 PPI inactive, Menin-MLL FL inh inconclusive, Menin-MLL TR inh inconclusive, MLL CXXC FP-Fl 18µM, MLL CXXC FP-TR inconclusive and MLL CXXC HTRF 31µM.
Screening O=C(O)Cn1cc(/C=C2\C(=O)NC(=O)N(c3ccc(F)cc3)C2=O)c2ccccc21 returned MLL CXXC-DNA inh inconclusive, Menin-MLL FL inh inconclusive, Menin-MLL TR inh inactive, MLL CXXC FP-Fl inconclusive, MLL CXXC FP-TR 89µM and MLL CXXC HTRF inconclusive.
For CCOP(=O)(OCC)Oc1ccc2c(C)c(Cl)c(=O)oc2c1 the results were TexasRed fluor inactive and TRb SRC2 PPI inactive.
For CCOP(=O)(OCC)O/C(=C/Cl)c1ccc(Cl)cc1Cl the results were MLL CXXC-DNA inh 63µM, TexasRed fluor inactive, TRb SRC2 PPI inactive, Menin-MLL FL inh inconclusive, Menin-MLL TR inh inactive, MLL CXXC FP-Fl 159µM, MLL CXXC FP-TR inactive and MLL CXXC HTRF inactive.
For COc1ccc(/C=C2/C(=O)NC(=O)N(C3CCCCC3)C2=O)cc1CSc1ccccn1 the results were RGS12 GoLoco inh inactive, MLL CXXC-DNA inh inconclusive, TexasRed fluor inactive, TRb SRC2 PPI inactive, Menin-MLL FL inh inactive, Menin-MLL TR inh inconclusive, MLL CXXC FP-Fl 142µM, MLL CXXC FP-TR 142µM and MLL CXXC HTRF 77µM.

Screens (PubChem)
